# Measured values taken from PubChem BioAssay AID652010 (The Scripps Research Institute Molecular Screening Center, 2013).
# Hit rate of the full screen: of about 370,000 compounds, about 4,100 (1.1%) were called active. This is one part of a sample in which actives are shown more often than they occur. A number with no mark means an inactive call.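 How the source made its calls: active means inhibition above the mean over all tested compounds plus 3 SD (cut at about 3.6% in these data); inactive means the rest.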
# Assay: DAX1 (NR0B1) inhibitors on StAR promoter, primary screen, cell-based, luminescence, SF-1 (NR5A1), full-length DAX-1 (AID 652010);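 further: 0% = DAX-1 cells with DMSO and 100% = cells lacking DAX-1 with DMSO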
# Conditions: HEK293T StAR-luciferase reporter, SF-1/DAX-1 repression relief; at 6.8 µM; hits give high values
row,SMILES,inhibition
1,C=CS(=O)(=O)N(Cc1nnn(Cc2ccccc2)c1Br)[C@H](C(=O)OC)C(C)C,-2.88%
2,CCOc1ccc(NS(=O)(=O)c2ccc(C(=O)NCC(c3ccccc3OC)N3CCCC3)cc2)cc1 (centres undefined),1.1%
3,COc1cccc(C(=O)Nc2cc3c(cc2Br)OCCCO3)c1,2.47%
4,CCN(CC(=O)Nc1ccc(C)c(S(=O)(=O)N(C)C)c1)Cc1ccccc1,0.23%
5,COC(=O)[C@]12C[C@H](CC(=O)NCc3ccccc3)C(=O)N(CCc3ccc(OC)c(OC)c3)C1=C[C@H](C(C)(C)C)O[C@@H]2C,-0.61%
6,CCN(c1ccccc1)S(=O)(=O)c1ccc(OCC(=O)N2CCCC2)cc1,4.72% (active)
7,CCOc1cc(C(=O)Nc2ccc(S(=O)(=O)Nc3cnc4ccccc4n3)cc2)cc(OCC)c1OCC,-0.22%
8,COc1ccc(NC2=CC(=S)NC(C)(C)C2)cc1,-0.32%
9,CCOC(=O)[C@]12CCCC3=C1N(CCC3)C(=O)[C@@H](CC(=O)NCc1cccs1)C2,0.02%
10,Cc1ccc(Cn2cc(CN3[C@@H](C)COc4cc(Br)ccc4S3(=O)=O)nn2)cc1,-0.52%
11,COc1ccc(NC(=O)CSCc2ccc([N+](=O)[O-])cc2)cc1OC,0.2%
12,Cc1ccc2nc(C)c3c(c2c1)N(c1ccccc1)CC3,-0.54%
13,Cc1cccc(/C(N)=N/OC(=O)c2ccccc2Cl)c1,4.38% (active)
14,COc1ccc(/C=C/C(=O)OCC(=O)NC2CCCCCC2)cc1OC,2.29%
15,O=C(CCc1ccccc1)Nc1ccc(NC(=O)C2CCCCC2)nc1,-0.14%
16,O=C(Nc1ccc(N2CCOCC2)c(Cl)c1)c1ccc(S(=O)(=O)N2CCOCC2)cc1,-0.43%
17,Cc1sc2nc(COC(=O)C(NC(=O)c3ccc(Cl)cc3Cl)C(C)C)[nH]c(=O)c2c1C (centres undefined),-0.03%
18,CCNC(=O)c1sccc1-n1cccc1,-0.31%
19,O=C(CSc1nc2ccccc2s1)N=Nc1c(O)[nH]c2ccccc12,0.2%
20,C[C@H]1CCC/C=C/C(=O)c2c(O)cc(O)cc2CC(=O)O1,-6.29%
21,O=C(NC1CCCC1)C1CSCCS(=O)(=O)N1Cc1ccccc1 (centres undefined),0.54%
22,Cc1cccc(C(=O)Nc2c(-c3ccc(F)cc3)nc3ncccn23)c1,-1.21%
23,COc1ccc(-c2ccc(CN3C(CC(C)C)C(=O)N(Cc4cn(CC5CCCCC5)nn4)CCS3(=O)=O)cc2)cn1 (centres undefined),3.92% (active)

row,SMILES,inhibition
1,COc1ccc(-c2ccc(CN3C(CC(C)C)C(=O)N(Cc4cn(CC5CCCCC5)nn4)CCS3(=O)=O)cc2)cc1 (centres undefined),2.67%
2,NNc1cccc(C=Cc2ccccc2)cc1=O,4.11% (active)
3,N=c1c2c3c(sc2nc2n1CCCCC2)CCCC3,0.02%
4,CCOC(=O)c1ccc(NC(=O)c2ccc(NC(=O)C3CCCO3)cc2)cc1 (centres undefined),-1.16%
5,CCOC(=O)N1CCN(C(=O)C[C@H]2C[C@@]3(C(=O)OC)C(=C[C@H](C(C)(C)C)O[C@@H]3C)N(Cc3ccc(Cl)cc3Cl)C2=O)CC1,-1.88%
6,COC(=O)c1ccc(CN2C(=O)[C@]3(OCCC=C[C@H]3C)c3c(Br)cccc32)cc1,1.3%
7,O=C(NCC1(N2CCCCC2)CCCCC1)c1ccc(NS(=O)(=O)c2ccc(F)cc2)cc1,10.6% (active)
8,O=C(Nc1nc2ccc(Cl)cc2s1)c1cc(-c2ccc(Cl)cc2)nc2ccccc12,0.51%
9,CCCc1cc(=O)[nH]c2nnc(SCC(=O)Nc3nnc(SCC)s3)n12,2.35%
10,CCCCCN1CCCCC(NC(=O)C(C)CCC)C1=O (centres undefined),0.06%
11,CC1CCN(C(=S)c2ccc(-c3ccc(Cl)cc3Cl)o2)CC1,0.67%
12,CC(=O)Nc1ccc(S(=O)(=O)Oc2ccc(Br)cc2C(=S)N2CCOCC2)cc1,-1.94%
13,O=C(CSc1cccc[n+]1[O-])c1ccc(-c2ccccc2)cc1,6.13% (active)
14,CCOc1cc(/C=N/NC(=O)c2ccc(CSc3nncn3C)cc2)ccc1OCC(=O)N1CCOCC1,0.55%
15,O=c1oc(/C=C/c2ccccc2)nc2ccccc12,5.78% (active)
16,CCn1c(SCC(C)=O)nc2sc3c(c2c1=O)CCCC3,-0.04%
17,Cc1ccnc(NC(=O)C(C)N2C(=O)c3ccccc3C2=O)c1 (centres undefined),-0.27%
18,CN1OC[C@@H]2CN[C@H](c3ccc(-c4ccccc4)cc3)C[C@@H]21,5.45% (active)
19,CCCCCCc1cc2cc(-c3nnc(-c4cccc(OC)c4)o3)c(=O)oc2cc1O,1.42%
20,O=C(Nc1ccn(Cc2ccccc2)n1)c1cccc(F)c1,4.43% (active)
21,O=[N+]([O-])c1ccc2c(c1)C(O)n1nc(-c3ccccc3)nc1S2 (centres undefined),-0.33%
22,O=C(C1CCCO1)N(c1ccc(F)cc1)C1C=CS(=O)(=O)C1 (centres undefined),-0.69%
23,O=C(O)c1ccc2c(=O)n3c(nc2c1)/C(=C/c1ccc(OC(F)F)cc1OC(F)F)CC3,0.3%

row,SMILES,inhibition
1,C[C@@H]1ON(C)[C@H]2C[C@H]3c4cc(N5CCOCC5)ccc4CCN3C[C@@H]12,0.27%
2,CCCCNC(=O)C[C@H]1C[C@@]2(C(=O)OC)C(=C[C@H](COCc3ccccc3)O[C@@H]2C)N(Cc2ccc(Cl)cc2Cl)C1=O,-0.49%
3,O=C(NCCc1ccc(F)cc1)c1ccc2nccnc2c1,7.15% (active)
4,CC(C)(C)OC(=O)NCCc1ccccc1/C=C/S(=O)(=O)NCc1ccc(F)cc1,-2.47%
5,O=C(NCC(=O)N1CCCC(C(F)(F)F)C1)c1ccccc1F (centres undefined),4.23% (active)
6,COc1ccc(-n2c(SCC(=O)NC3CCCC3)nnc2-c2ccncc2)cc1,-0.56%
7,Cc1ccccc1CN1CCCCC(NC(=O)c2cccc(C#N)c2)C1=O (centres undefined),-1.4%
8,COc1ccc(C2CC=C(C(=O)O)C(c3ccccc3F)N2S(=O)(=O)c2ccc(C)cc2)cc1OC (centres undefined),0.7%
9,Cc1ccnc(NC(=O)CNC(=O)c2ccccc2)c1,6.34% (active)
10,C=CCN1C(=O)[C@H](CC(=O)NCCCN2CCCC2=O)[C@@]2(C(=O)OCC)CCCC=C12,0.2%
11,Cc1c(C(=O)NC2CCCCC2)oc2ccccc12,0.4%
12,Cc1csc(SCC(=O)Nc2sccc2C#N)n1,10.3% (active)
13,CN(C)c1ccc(NC(=O)NC2CCCCN(Cc3ccc(Cl)cc3)C2=O)cc1 (centres undefined),-1.13%
14,COc1ccc(C(=O)N2CCCN(C)CC2)c(OC)c1,0.26%
15,COC[C@@H]1CCCN1c1ccc2c(c1)O[C@H](C)CCN(C1CC1)S2(=O)=O,-1.04%
16,CC(=O)c1cc(C#N)c(SCC(=O)Nc2nccs2)nc1C,0.62%
17,CCCC[C@H]1C2CC(OC(=O)NCc3ccccc3)C(C2)[C@H]2CCCCN21 (some centres undefined),-0.27%
18,O=C(CN1CCCc2ccccc21)NCc1ccc(F)cc1,-0.22%
19,COC(=O)[C@]12C[C@H](CC(=O)NCc3cccc4ccccc34)C(=O)N(CCc3ccc(OC)c(OC)c3)C1=C[C@H](C1CCCC1)O[C@@H]2C,-1.59%
20,O=C(Nc1ncccc1O)c1ccc(S(=O)(=O)N2CCCC2)cc1,10.9% (active)
21,O=C(c1cc(-c2ccccc2O)on1)N1CCCC1,6.48% (active)
22,Nc1nc2c(ncn2[C@@H]2O[C@H](C(=O)N[C@H](Cc3ccccc3)C(=O)NCC3CCCCC3)[C@@H](O)[C@H]2O)c(=O)[nH]1,1.02%
23,COC(=O)C[C@@H]1CC[C@@H]2[C@H](COc3ccc(NC(=O)c4cccc(F)c4)cc3C(=O)N2C)O1,0.44%

row,SMILES,inhibition
1,O=C(COc1ccc(Br)cc1F)NCC1(N2CCCCC2)CCCCC1,0.06%
2,CC(C)(C)NC(=O)Cn1cnc2cc([N+](=O)[O-])ccc2c1=O,0.18%
3,COC(=O)C1[C@H]2SC(C)(C)C(C(=O)OC)N2C(=O)N1Cc1nc2ccccc2s1 (some centres undefined),-0.17%
4,COC(=O)c1ccc(CN2C(=O)NC(c3ccccc3)(c3ccccc3)C2=O)o1,0.15%
5,O=[N+]([O-])c1ccc2oc(-c3cccc(O)c3)nc2c1,5.24% (active)
6,CCC(CO)Nc1cccc2c1S(=O)(=O)N(Cc1cn(Cc3ccccc3C(F)(F)F)nn1)Cc1ccccc1O2 (centres undefined),0.53%
7,C=CCN(CC=C)C(=O)CN1C(=O)c2ccccc2C1=O,-0.48%
8,Cc1ccc(OCc2nnc(SC/C=C/c3ccccc3)n2Cc2ccco2)cc1,-0.46%
9,O=C(NCc1ccccc1)[C@H]1CCCN1C(=O)[C@H]1CCCN1C(=O)N1CCOCC1,0.17%
10,CCCCCCCCN1C(=O)[C@@H](CC(=O)NCCCC)C[C@@]2(C(=O)OC)C1=C[C@H](C(C)(C)C)O[C@@H]2C,1.52%
11,COc1ccc(-c2ccc3c(n2)CCCN3S(=O)(=O)c2ccc(C)cc2)cc1,-0.47%
12,CCc1c(-c2ccccc2OC)ncn1CCc1ccccc1OC,-2.14%
13,Cc1ccc(NNC(=O)C2CCC2)cc1C,0.22%
14,O=C(O)C1C2C=CC(O2)C1C(=O)Nc1ccccn1 (centres undefined),0.46%
15,C=CCN(C(=O)[C@@H](CCCC)[C@@H](O)c1ccc(Cl)cc1)c1ccccc1,-2.07%
16,COC(=O)[C@]12C[C@H](CC(=O)N3CCN(C(=O)C4CC4)CC3)C(=O)N(CCC3=CCCCC3)C1=C[C@H](C(C)C)O[C@@H]2C1CC1,-0.81%
17,Cc1ccc(S(=O)Cc2ccc(C(=O)N3CCN(C4CCCCC4)CC3)o2)cc1 (centres undefined),5.98% (active)
18,CN(C(=O)COC(=O)c1cc(=O)[nH]c2ccccc12)C1CCCCC1,3.03%
19,O=C(Nc1ccc2c(c1)OCCO2)C(C1CC1)N1CCC(Cc2ccccc2)CC1 (centres undefined),-0.46%
20,COC(=O)c1c(-c2ccc(OC)cc2)c2c(c3c4cc(OC)ccc4n(S(=O)(=O)c4ccc(F)cc4)c13)C(=O)N(C)C2,-2.04%
